Measured values published in PubChem BioAssay (NCATS).
Records with an inconclusive call do not appear. A call without a number means that no potency is given here. The source made the active and inactive calls. The call rests on the fitted dose curve; in most records, active means well fitted curve in the direction sought with a large enough effect; inconclusive means small, poorly fitted or top-dose-only effect, or another doubt; inactive means no such curve, though single readings can be large; an effect the other way counts as inactive or inconclusive.

experiment: qHTS of pediatric cancer cell lines to identify multiple opportunities for drug repurposing: Confirmatory screen for RD cells (AID 1347124); conditions: RD rhabdomyosarcoma cell viability; series mostly up to 45.9 µM;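 further: cells exposed to compound for 48 h before viability readout; nearly all actives have a fitted effect of over 65% in size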
How it was run: (§1)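 Viability after 48 h compound treatment at 37C, 500-1,000 cells/well, read as ATP luminescence with CellTiter-Glo. Primary screens used 11-point (MIPE, 0.78 nM-46 µM) or 8-point (NPC, 0.59 nM-46 µM) final concentrations; follow-up screens used 11-point dilutions.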
Potency means the concentration at half of the fitted maximal effect.

Row | SMILES | Potency
1 | CC=C(C)C(=O)O[C@H]1C(C)=C[C@]23C(=O)[C@@H](C=C(CO)[C@@H](O)[C@]12O)[C@H]1[C@@H](C[C@H]3C)C1(C)C | inactive
2 | Cc1nnc(C(C)C)n1C1C[C@H]2CC[C@@H](C1)N2CC[C@H](NC(=O)C1CCC(F)(F)CC1)c1ccccc1 (stereo partly drawn) | 7.37 µM (active)
3 | O=C(O)c1ccc(-c2cc3cccnc3c(-c3ccc4nonc4c3)n2)cc1 | 7.37 µM (active)
4 | CC1(C)CCC2=C(O1)c1ccccc1C(=O)C2=O | 0.465 µM (active)
5 | CO[C@H]1C[C@@H]2CC[C@@H](C)[C@@](O)(O2)C(=O)C(=O)N2CCCC[C@@H]2C(=O)O[C@H]([C@H](C)C[C@@H]2CC[C@H](OCCO)[C@H](OC)C2)CC(=O)[C@H](C)C=C(C)[C@@H](O)[C@@H](OC)C(=O)[C@H](C)C[C@H](C)C=CC=CC=C1C | inactive
6 | O=C1NC(=O)C(=Cc2ccc3c(c2)OC(F)(F)O3)S1 | inactive
7 | CC(=O)Nc1ccc([C@H](C)C(=O)Nc2ncc(C(C)C)s2)cc1 | 7.37 µM (active)
8 | CC[C@@H]1C=C(C)C[C@H](C)C[C@H](OC)[C@H]2O[C@@](O)(C(=O)C(=O)N3CCCC[C@@H]3C(=O)O[C@H](C(C)=C[C@@H]3CC[C@H](Cl)[C@H](OC)C3)[C@H](C)[C@@H](O)CC1=O)[C@H](C)C[C@H]2OC | inactive
9 | COc1ccc2c(Oc3ccc(NC(=O)c4c(C)n(CC(C)(C)O)n(-c5ccccc5)c4=O)cc3F)ccnc2c1 | inactive
10 | O=c1cc(-c2ccc(O)cc2)oc2cc(O)cc(O)c12 | inactive

experiment: qHTS of pediatric cancer cell lines to identify multiple opportunities for drug repurposing: Confirmatory screen for Rh18 cells (AID 1347125); conditions: Rh18 rhabdomyosarcoma cells, viability; series mostly up to 45.9 µM; further: nearly all actives have a fitted effect of over 55% in size
How it was run: as §1

Row | SMILES | Potency
11 | CC=C(C)C(=O)O[C@H]1C(C)=C[C@]23C(=O)[C@@H](C=C(CO)[C@@H](O)[C@]12O)[C@H]1[C@@H](C[C@H]3C)C1(C)C | inactive
12 | CNC1CCC(N(Cc2cccc(-c3ccncc3)c2)C(=O)c2sc3c(F)ccc(F)c3c2Cl)CC1 (stereo not drawn) | inactive
13 | Cc1nnc(C(C)C)n1C1C[C@H]2CC[C@@H](C1)N2CC[C@H](NC(=O)C1CCC(F)(F)CC1)c1ccccc1 (stereo partly drawn) | 6.57 µM (active)
14 | CO[C@H]1C[C@@H]2CC[C@@H](C)[C@@](O)(O2)C(=O)C(=O)N2CCCC[C@@H]2C(=O)O[C@H]([C@H](C)C[C@@H]2CC[C@H](OCCO)[C@H](OC)C2)CC(=O)[C@H](C)C=C(C)[C@@H](O)[C@@H](OC)C(=O)[C@H](C)C[C@H](C)C=CC=CC=C1C | inactive
15 | O=C1NC(=O)C(=Cc2ccc3c(c2)OC(F)(F)O3)S1 | inactive
16 | CO[C@H]1C[C@@H]2CC[C@@H](C)[C@@](O)(O2)C(=O)C(=O)N2CCCC[C@@H]2C(=O)O[C@H]([C@H](C)C[C@@H]2CC[C@H](OP(C)(C)=O)[C@H](OC)C2)CC(=O)[C@H](C)C=C(C)[C@@H](O)[C@@H](OC)C(=O)[C@H](C)C[C@H](C)C=CC=CC=C1C | inactive
17 | O=C(NCc1ccncc1)C12C[C@H]3C[C@@H](C1)CC(c1ccc(Cl)cc1)(C3)C2 | inactive
18 | NS(=O)(=O)c1cccc2c1C(=O)c1cccc(O)c1C2=O | 2.33 µM (active)
